A selection: hits, their analogues and other compounds. The true share with any hit is near 2.5%.
AI-2 QS mod: Vibrio harveyi AI-2 quorum sensing modulation; Vibrio harveyi JMH597 AI-2 luminescence/OD600 ratio, 9 h; stronger effect = lower value; strain lacks LuxN and CqsS sensors; 0 = neutral-control median; hit rate 0.4% among 300,000; AID 2094; activity change, % at 7.5 µM; in the data active = activity change below about -75%, passing the limit was not always enough;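 note: luminescence divided by OD600 gain over 9 h not by final OD600 alone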
SUMO Mot1 rescue: inhibitors of SUMOylation pathway: yeast Mot1-301 growth rescue | growth rescue, % at 18.8 µM | AID 2716 | S. cerevisiae Mot1-301 growth rescue, ATP luminescence, 38.5C; percent above DMSO median, 100 means doubled | hit rate 1% among 320,000;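 active = every valid replicate shows activation above 250% relative to neutral control wells; inactive = the rest, any valid replicate at or below 250%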
ATG4B inh: ATG4B (human) cysteine protease inhibition | inhibition, % at 8.33 µM | AID 504462 | Q9Y4P1 | ATG4B cleavage of LC3-PLA2, NBD-HPC fluorescence, 1 h | hit rate 0.51% among 340,000; in the data active = inhibition above about 40%
Target sequence (Q9Y4P1 whole entry, looked up): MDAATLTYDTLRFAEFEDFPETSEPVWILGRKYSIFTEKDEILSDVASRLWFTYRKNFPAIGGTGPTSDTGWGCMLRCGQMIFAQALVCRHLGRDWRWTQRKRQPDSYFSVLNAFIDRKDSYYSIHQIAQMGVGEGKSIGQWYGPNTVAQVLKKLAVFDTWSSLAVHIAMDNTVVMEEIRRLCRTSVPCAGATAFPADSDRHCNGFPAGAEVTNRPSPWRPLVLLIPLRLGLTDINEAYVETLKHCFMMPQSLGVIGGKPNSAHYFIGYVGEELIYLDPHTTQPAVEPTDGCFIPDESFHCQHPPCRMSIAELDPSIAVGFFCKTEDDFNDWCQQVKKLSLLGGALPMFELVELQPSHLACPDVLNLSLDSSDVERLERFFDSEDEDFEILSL
Efflux pump inh: inhibitors of Candida antifungal efflux pumps expressed in yeast. AID 485275. hit rate 0.44% among 330,000. inhibition, % at 10 µM. S. cerevisiae Candida pump triplex, Nile Red efflux;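 active = plate passing quality check with inhibition over a set limit, or well fluorescence over plate mean plus 4 SD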;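 note: Nile Red retained in pooled yeast measured as flow cytometry median fluorescence; higher means more Nile Red kept so more efflux inhibition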
V-ATPase pHluor: regulators of yeast V-ATPase proton transport. S. cerevisiae, pHLuorin cytosolic pH fluorescence. response, % at 10 µM. hit rate 0.37% among 350,000; in the data active = response mostly above about 7.3%, no sharp cut-off; inactive = mostly below about 5.4%; note: actives read high
VATPase regulator: modulates yeast V-ATPase proton transport; shares compounds with V-ATPase pHluor; S. cerevisiae pHLuorin cytosolic pH; response, % at 10 µM; hit rate 2% among 980; AID 602197; in the data active = response above about 24%
A number is an active result; – = inactive; · = no result shown.

SMILES | AI-2 QS mod | SUMO Mot1 rescue | ATG4B inh | Efflux pump inh | V-ATPase pHluor | VATPase regulator
O=C(NCc1ccccc1)c1ccc(CN(c2ccccn2)S(=O)(=O)c2ccccc2)cc1 | – | – | – | – | – | ·
OC(COCc1ccc(Cl)cc1)CN1CCN(CC(O)COCc2ccc(Cl)cc2)CC1 (configuration not stated) | – | – | – | – | – | ·
COc1cc(NCCCn2cnc3c(OC)ncnc32)cc(OC)c1OC | · | · | · | · | – | ·
COc1cc(/C=N/O)cc(Br)c1OC | – | – | – | – | – | ·
O=C(Nc1ccccc1)OCc1cnc(Cl)s1 | – | – | – | – | 7.0 | –
CCOC(=O)c1sc2nc3c(SCC(=O)O)cc(C(=O)c4cc(F)ccc4O)cn3c(=O)c2c1C | – | – | – | – | – | ·
CCOC(=O)N=Nc1c(O)n(CC)c2ccccc12 | – | – | – | – | – | –
CC(=O)NCCNS(=O)(=O)c1ccc(C)c([N+](=O)[O-])c1 | – | – | – | – | 10.2 | –
COc1ccc(-c2nc(C#N)c(NCC3CCCO3)o2)cc1OC (configuration not stated) | – | – | – | – | – | ·
Cc1cccc(/C(N)=N/OC(=O)Cc2cccs2)c1 | – | – | – | – | 8.5 | –
COc1cc(C)c(S(=O)(=O)NCc2ccc3c(c2)OCO3)cc1C | – | – | – | – | – | ·
O=C(NCc1ccon1)C1CCC(=O)N(Cc2cccc(C(F)(F)F)c2)C1 (configuration not stated) | – | – | – | – | – | ·
COc1ccc(-n2nnnc2SCC(=O)Nc2nc3c(s2)CCCC3)cc1 | – | – | – | – | – | ·
O=C(Nc1ccc(N2CCOCC2)cc1Cl)C1CCN(C(=O)OCc2ccccc2)CC1 | – | – | – | – | 10.3 | –
COc1ccc(NS(=O)(=O)c2cc(C(=O)N(C)CCc3ccccn3)ccc2Cl)cc1 | · | · | – | · | – | ·
CCCCCCCCNC(=O)c1cccnc1SCC(=O)Nc1ccccc1OC | – | – | – | – | 15.7 | –
O=C(Nc1ccc(Oc2ccccc2)nc1)C1CCN(Cc2ccco2)CC1 | – | – | – | – | 8.7 | –
N#Cc1c(NC(=O)Cn2nc(C(F)(F)F)c3c2CCCC3)sc2c1CCC2 | – | – | – | – | 10 | –
O=C(Nc1ccccc1)/C(=C/c1ccccc1)c1ccccc1 | – | – | – | – | – | ·
CCOC(=O)N=Nc1c(O)n(Cc2ccccc2)c2ccccc12 | – | – | – | – | – | –
Cc1ccc(NC(=O)CCC(=O)NNC(=O)c2ccccc2Cl)c(C)c1 | – | – | – | – | 12.7 | –
O=C(c1ccco1)N1N=C(c2ccc(Br)cc2)CC1(O)C(F)(F)F (configuration not stated) | – | – | – | – | – | ·
O=c1cc(-c2ccco2)nc(-c2cccs2)o1 | – | – | – | – | 9.5 | –
O=C(Nc1cc2c(cc1Br)OCCCO2)c1cccnc1 | – | – | – | – | 9.4 | –
N#C/C(=C\c1ccco1)C(=O)Nc1ccc(S(N)(=O)=O)cc1 | – | – | – | – | 8.6 | –
SMILES | AI-2 QS mod | SUMO Mot1 rescue | ATG4B inh | Efflux pump inh | V-ATPase pHluor | VATPase regulator
COCCNCCCOc1ccc(Br)cc1Cl | – | – | – | – | – | ·
Cc1ccc(/C=C/C(=O)OCC(=O)NCCN2C(=O)CSC2=O)cc1 | – | – | – | – | – | ·
Cc1ccc(S(=O)(=O)NCCCNC(=O)N2CCOCC2)cc1 | – | – | – | – | – | ·
N#Cc1c(-c2ccccc2)c(C#N)c2nc3ccccc3n2c1N | – | – | – | – | 9.1 | –
Cc1ccc(S(=O)(=O)Nc2cnc3ccccc3c2)cc1 | – | – | – | – | 9.9 | –
CN(Cc1ccccc1)C(=O)c1ccc(S(=O)(=O)N(C)c2ccccc2)cc1 | · | – | – | – | – | ·
Cc1ccc(C)c2c(N)c3c(nc12)CCCCC3 (tested in a mixture with another compound) | – | – | – | – | – | ·
COc1ccc(C(C(=O)NCc2ccccc2)N(Cc2ccco2)C(=O)c2cnccn2)cc1 (configuration not stated) | – | – | – | – | – | ·
O=C(c1ccc([N+](=O)[O-])o1)N1CCN(c2nc3ccc(F)cc3s2)CC1 | – | – | – | – | 66.8 | 40.5
Cc1ccc(-c2cc(C(=O)N/N=C/c3c(C)nn(C)c3C)c3ccccc3n2)cc1C | – | – | – | – | 12 | –
Cn1cc([N+](=O)[O-])c(C(=O)Nc2ccn(Cc3c(F)c(F)cc(F)c3F)n2)n1 | – | – | – | – | – | ·
CCn1c(SCC(=O)NC2CCCC2)nnc1-c1c[nH]c2ccccc12 | – | – | – | – | 12.5 | –
O=C(N/C(=C\c1ccc(Br)cc1)C(=O)N1CCOCC1)c1ccco1 | – | – | – | – | 13.7 | –
O=C(CSc1nc2ccccc2c(=O)n1NC(=O)Cc1ccccc1)NCc1ccccc1 | – | – | – | – | 14.6 | –
CC(NC(=O)/C=C/c1ccccc1)c1ccccc1 (configuration not stated) | – | – | – | – | – | ·
CCOc1ccc(CCNC(=O)COC(=O)c2ccc(S(C)(=O)=O)cc2)cc1OCC | – | – | – | – | 14.9 | –
CCCc1cc(=O)oc2c3c(cc(OCC(=O)N[C@@H](C)C(=O)O)c12)OC(C)(C)CC3 | – | – | – | – | – | ·
CC(C(=O)N1CCN(c2ccc(Cl)cc2)CC1)c1ncc(C(F)(F)F)cc1Cl (configuration not stated) | – | – | – | – | – | ·
Cn1c(N)c(C(=O)c2ccc(F)cc2F)c(=O)n(C)c1=O | – | – | – | – | 8.4 | –
COc1ccccc1N1CCN(C(=O)C2CCN(S(=O)(=O)c3ccc4c(c3)CC(C)N4C(=O)C3CC3)CC2)CC1 (configuration not stated) | · | – | – | – | 13.6 | –
CCC1CCCCN1C(=O)NC(=O)c1ccccc1 (configuration not stated) | – | – | – | – | – | ·
C#CCOCCOCCOCCNc1nc(N2CCN(C(=O)[C@H](CCC(=O)O)n3cc(CN)nn3)CC2)nc(N2CCN(C(=O)[C@H](CCCCN)n3cc([C@@H](N)CC(N)=O)nn3)CC2)n1 | · | – | – | – | 7.9 | –
CCOC(=O)Cn1c(=O)c(-c2cc(Br)ccc2N)nc2ccccc21 | – | – | – | – | 31.2 | –
N#CC1=C(N)Oc2n[nH]c(-c3ccccc3)c2C12C(=O)Nc1ccccc12 (configuration not stated) | – | · | – | – | – | ·
COc1cc(F)c(C(=O)NC(C)(C)CO)cc1OC | – | – | – | – | – | ·
O=C(Cc1ccc2c(c1)OCCO2)N1CCN(S(=O)(=O)c2ccccc2C(F)(F)F)CC1 | – | – | – | – | 11.7 | –
COc1cccc2sc(N3CCN(C(=O)c4ccc([N+](=O)[O-])o4)CC3)nc12 | – | – | – | – | – | ·
